Results on 33 molecules are retold here after the supplement of paper PMC3842684.

Experiment [1] relates to P. falciparum NF54-pfs16-GFP early (I-III) stage gametocytes. Put plainly: relative % inhibition of viable gametocyte number; higher = more gametocytocidal. Conditions: stage: early (I-III) gametocyte, incubation 72 h. A digest of the protocol:
(§1)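 Relative inhibition was normalised to in-plate vehicle and positive-control wells, with viable gametocytes defined on confocal images as elongated GFP objects whose MitoTracker Red signal exceeded a cut-off. NF54 pfs16-GFP gametocytes, magnet-isolated at early (I/IIa, day 2) or late (day 8) stage, were plated at 10% parasitaemia, 0.1% haematocrit with compound at 5 or 0.5 µM. Plates were incubated 72 h at 37°C, 5% CO2, 5% O2, then stained overnight.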

Experiment [2] has as its system P. falciparum NF54-pfs16-GFP late (IV-V) stage gametocytes. The experiment is described as above. The settings on record: stage: late (IV-V) gametocyte, incubation 72 h. An outline of the steps: as §1

As to `Cc1ccc(-c2cc3c(SCC(=O)Nc4cc(C(F)(F)F)ccc4Cl)nccn3n2)cc1`, the relative % inhibition was -5.62% in experiment [1] (0.5 µM), -12% in experiment [1] (5 µM), 14.7% in experiment [2] (0.5 µM) and -15.9% in experiment [2] (5 µM).
On the same counts, the results for `O=C(NC1CCN(Cc2ccccc2)CC1)c1cc(C(=O)NC2CCN(Cc3ccccc3)CC2)cc(C(=O)NC2CCN(Cc3ccccc3)CC2)c1` are 20.3%, 82%, 0.475% and 31.9%.
Take `COc1ccc(-c2cc3c(SCC(=O)Nc4cc(C(F)(F)F)ccc4Cl)nccn3n2)cc1`: the relative % inhibition in experiment [1] (0.5 µM) was 14.5%; in experiment [1] (5 µM), -14.1%; in experiment [2] (0.5 µM), -14.3%; in experiment [2] (5 µM) it was 3.88%.
On the same counts, the results for `O=C(Nc1ccsc1C(=O)NC1CCCCC1)c1ccc(F)cc1` are -1.56%, 19.9%, -4.86% and -23.6%.
On the same counts, the results for `CCOc1ccc2nc(C)cc(Nc3ccc(Br)cc3)c2c1` are 38.4%, 58.5%, 14.7% and 57.1%.
Taken in the same sequence, the figures for `FC(F)(F)c1cccc(CNC2CCN(CCc3ccccc3)CC2)c1` were -2.89%, 82.2%, 1.32% and -17.4%.
On to `CCCCCn1c(=N)n(CC(O)COc2cccc(C)c2)c2ccccc21` (configuration not stated), for which the relative % inhibition in experiment [1] (0.5 µM) is 37.7%; in experiment [1] (5 µM), 74.5%; in experiment [2] (0.5 µM), -3.63%; in experiment [2] (5 µM) it was 56%.
On the same counts, the results for `CCOc1ccccc1CNC(=O)C1c2ccccc2C(=O)N(CC(C)C)C1c1cccs1` (configuration not stated) are 6.2%, 54.1%, -4.49% and -12.6%.
Taken in the same sequence, the figures for `O=C1c2ccc3c4c(ccc(c24)C(=O)N1CCCCO)C(=O)N(CCCCO)C3=O` were -9.07%, 4.23%, 5.48% and 4.35%.
On the same counts, the results for `CCCN(CCC)CCCNC(=O)c1cc2c(-c3ccc(OC)c(OC)c3)nn(C)c2s1` are 29.6%, 43.5%, 18.3% and -7.44%.
As to `CCCCNc1nc(NC(C)(C)C)nc(NC(C)(C)C)n1`, the relative % inhibition was -7.87% in experiment [1] (0.5 µM), 40.6% in experiment [1] (5 µM), 31.7% in experiment [2] (0.5 µM) and 43.5% in experiment [2] (5 µM).
On the same counts, the results for `Cc1sc2ncnc(Sc3nc4ccccc4[nH]3)c2c1C` are 89.7%, 91.1%, 30.6% and 94.5%.
Taken in the same sequence, the figures for `CCOc1cc(Cl)c(C(C)NC(=O)c2ccccc2)cc1OCC` (configuration not stated) were 15.1%, 34.5%, 8.2% and 38.7%.
For the molecule `CC(C)(C)c1ccc(O)c(CNC2CCCCC2)c1`, the relative % inhibition turned out to be 89.9% in experiment [1] (0.5 µM), 90.6% in experiment [1] (5 µM), 61.1% in experiment [2] (0.5 µM) and 81% in experiment [2] (5 µM).
On the same counts, the results for `O=C(Nc1ccc(C23CC4CC(CC(c5ccccc5)(C4)C2)C3)cc1)c1cccs1` are -8.5%, 12.3%, 12.9% and 31.6%.
Taken in the same sequence, the figures for `COc1ccc(N2CCN(C(CNC(=O)CC(C)(C)C)c3ccc4c(c3)OCO4)CC2)cc1` (configuration not stated) were 31.4%, 24.4%, 42.2% and 25.6%.
On the same counts, the results for `CCOC(=O)c1cnc2c(C)cccc2c1Nc1ccc(C(C)=O)cc1` are -9.17%, 7.93%, 7.91% and -0.973%.
`CCc1c(C)c(=N)c2ccccc2n1C`: the relative % inhibition was -1.08% in experiment [1] (0.5 µM), 8.52% in experiment [1] (5 µM), -17.1% in experiment [2] (0.5 µM) and -7.51% in experiment [2] (5 µM).
As for `O=C(Nc1ccc(N2CCCCC2)c(Cl)c1)c1ccc(Br)o1`, the relative % inhibition was determined as 5.95% in experiment [1] (0.5 µM), 8.62% in experiment [1] (5 µM), 6.1% in experiment [2] (0.5 µM) and 22.2% in experiment [2] (5 µM).
Taken in the same sequence, the figures for `COc1ccc(-c2nonc2NC(=O)c2cccc(Cl)c2)cc1OC` were 31.7%, -10.8%, -17.2% and -2.96%.
On the same counts, the results for `COc1cccc(-c2nn(C)c3sc(C(=O)NCCN4CCN(c5ccccc5F)CC4)cc23)c1` are 12.4%, 82.5%, 16.7% and 4.42%.
On the same counts, the results for `Oc1ccccc1CN1CCN(C(c2ccccc2)c2ccccc2)CC1` are 13.3%, 98.5%, 28.3% and 78.5%.
`CSc1ccccc1C(=O)Nc1nc(-c2ccccn2)cs1`: the relative % inhibition in experiment [1] (0.5 µM) amounted to 27.3%; in experiment [1] (5 µM) it was 92.9%; in experiment [2] (0.5 µM), 19.1%; in experiment [2] (5 µM), 96.9%.
On the same counts, the results for `COc1ccc(-c2c(C)nn3c(N)c(C#N)cnc23)cc1OC` are -24.1%, 22.9%, 63.6% and 108%.
On the same counts, the results for `O=C(Nc1ccc(-c2nc3cc4ccccc4cc3[nH]2)cc1)c1cccc(Br)c1` are 23.2%, 34.5%, -2.59% and 7.93%.
Taken in the same sequence, the figures for `COc1ccc(-c2cn3c(C(=O)Nc4ccccc4Cl)c(-c4ccccc4)c4c3n2CCCC4)cc1` were 10.5%, 30.9%, 4.28% and 22.5%.
For the molecule `FC(F)(F)c1cccc(Nc2nc(-c3ccccc3)nc3ncccc23)c1`, the relative % inhibition in experiment [1] (0.5 µM) was 5.1%; in experiment [1] (5 µM), -19.6%; in experiment [2] (0.5 µM), 2.84%; in experiment [2] (5 µM), -1.26%.
On the same counts, the results for `CCOc1ccc(Nc2c3ccccc3nc3ccccc23)cc1` are -20.8%, 84%, 8.64% and 20.9%.
Take `O=C(NCCCN1CCC(N2CCCCC2)CC1)C1=Cc2cc(Br)ccc2OC1`: the relative % inhibition in experiment [1] (0.5 µM) is 42.8%; in experiment [1] (5 µM) it was 102%; in experiment [2] (0.5 µM), -12.5%; in experiment [2] (5 µM) it was 19.4%.
Taken in the same sequence, the figures for `COc1nc(Nc2ccc(C(C)C)cc2)nc(OC)n1` were 24.9%, 0.105%, -0.358% and -10.9%.
On to `CC(C)(C)c1ccc(C2CC3=Nc4ccccc4N(C(=O)c4ccccc4Cl)C(c4ccc(F)cc4)C3=C(O)C2)cc1` (configuration not stated), for which the relative % inhibition in experiment [1] (0.5 µM) worked out at 20%; in experiment [1] (5 µM), 80.4%; in experiment [2] (0.5 µM), 60.8%; in experiment [2] (5 µM), 89.9%.
Taken in the same sequence, the figures for `O=C(Nc1cccc(C(F)(F)F)c1)c1cc(Cl)ccc1O` were -0.916%, 104%, 15% and 30.1%.
Taken in the same sequence, the figures for `COc1cccc(C2(C)Nc3ccccc3-c3nc4ccccc4n32)c1` (configuration not stated) were -5.06%, 5.7%, 27.8% and 16.2%.
